# Experimental data from PubChem BioAssay (NCATS).
# Where “and” joins values, the source holds several entries; their conditions need not be identical. Equal entries are not always repeated. Results filed as inconclusive are left out. Where a call stands in place of a potency, no number is given. Calls of active or inactive are those of the source. Unless noted, calls follow the shape of the full dose curve.
# Assays:
# [1] = Primary qHTS for inhibitors of MERS-S pseudo-typed particle cell entry (AID 1479149); conditions: MERS-S pseudotyped particle entry, luciferase; series mostly up to 57.1 µM; also: nearly all actives have a fitted effect of over 60% in size; also: potency is read from the fitted curve at half-maximal effect
# [2] = Primary qHTS for Vero E6 cytotoxicity: counterscreen for inhibitors of SARS-S pseudo-typed particle cell entry (AID 1479150); conditions: cell viability; series mostly up to 57.1 µM
# [3] = Primary qHTS for inhibitors of La Crosse Virus (LACV) - induced cell death in SH-SY5Y cells (AID 1508616; active = well fitted curve in the direction sought with a large enough effect; an effect the other way counts as inactive or inconclusive;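 also: top concentration of the series differs between compounds; higher means more rescue of cells from virus-induced death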); conditions: SH-SY5Y LACV cytopathicity rescue, ATP luminescence, 6 d; series mostly up to 4.29 µM
# Outline: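 Protection against LACV-induced cell death is scored in SH-SY5Y cells exposed to compounds and virus (0.01 MOI) for 6 days. Data normalized to virus-infected DMSO wells and virus-free DMSO wells.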
# [4] = target: Calcium and integrin-binding protein 1 (Homo sapiens) (UniProt Q99828); assay: Validation qHTS for Identification of Calcium Integrin Binding protein 1 (CIB1) Competitor (AID 1508618; active = well fitted curve in the direction sought with a large enough effect; an effect the other way counts as inactive or inconclusive); conditions: CIB1-GST / FITC-alphaIIb peptide fluorescence polarization; series mostly up to 114 µM
# Outline: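 In this qHTS validation, the LOPAC set (up to 114 uM) was tested for blocking CIB1 binding to a fluorescein-tagged alphaIIb peptide, with FP detection at 480/540 nm.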
# [5] = target: Cytochrome P450 2D6 (Homo sapiens) (UniProt P10635); assay: Cytochrome P450 family 2 subfamily D member 6 (CYP2D6) small molecule antagonists: luciferase biochemical (cell-free) qHTS assay (AID 1645840; active = well fitted curve in the direction sought with a large enough effect in the repeat runs; an effect the other way counts as inactive or inconclusive; also: nearly all actives have a fitted effect of over 55% in size; also: potency is read from the fitted curve at half-maximal effect); conditions: P450-Glo CYP2D6 enzyme, luciferin luminescence, 1 h; series mostly up to 57.4 µM
# Outline: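 P450-Glo luminescent screen: recombinant CYP2D6 enzyme–proluciferin substrate mix preincubated with compound 10 min at room temperature, then NADPH regeneration added for 1 h at room temperature. Detection reagent added for 20 min; luciferin light read as relative luminescence units.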
# [6] = target: Cytochrome P450 2C9 (Homo sapiens) (UniProt P11712); assay: Cytochrome P450 family 2 subfamily C member 9 (CYP2C9) small molecule antagonists: luciferase biochemical (cell-free) qHTS assay (AID 1645842; active = well fitted curve in the direction sought with a large enough effect in the repeat runs; an effect the other way counts as inactive or inconclusive; also: nearly all actives have a fitted effect of over 55% in size; also: potency is read from the fitted curve at half-maximal effect); conditions: P450-Glo CYP2C9 enzyme assay, luciferin luminescence; series mostly up to 57.4 µM
# Outline: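 Luminescence, after 20 min with luciferin detection reagent, reflected CYP2C9 turnover during a 1 h NADPH-driven reaction at 37C. Enzyme-substrate mix contained 0.4% bovine serum albumin and was preincubated with compound 10 min at room temperature.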
# [7] = target: Calcium and integrin-binding protein 1 (Homo sapiens) (UniProt Q99828); assay: Primary qHTS for Identification of Calcium Integrin Binding Protein 1 (CIB1) Competitor (AID 1508620; active = well fitted curve in the direction sought with a large enough effect; an effect the other way counts as inactive or inconclusive;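 also: GST tagged CIB1 binding a fluorescein labelled alphaIIb integrin peptide tracer; top concentration of the series differs between compounds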); conditions: CIB1-GST / FITC-alphaIIb peptide fluorescence polarization; series mostly up to 114 µM
# Outline: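 CIB1-GST (1 uM final) and compound incubated 15 min at room temperature before adding FITC-alphaIIb peptide tracer (100 nM final). Competition for binding read by fluorescence polarization (ex 480, em 540) after another 15 min at room temperature.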
# [8] = Primary qHTS for small molecule stabilizers of the endoplasmic reticulum resident proteome: Secreted ER Calcium Modulated Protein (SERCaMP) assay (AID 1508630; active = well fitted curve in the direction sought with a large enough effect; an effect the other way counts as inactive or inconclusive); conditions: SH-SY5Y GLuc-SERCaMP (Gaussia luciferase released on ER calcium loss) secretion, thapsigargin, luminescence; series mostly up to 38.4 µM
# Outline: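 GLuc-SERCaMP-expressing SH-SY5Y cells, pretreated 16 h with compound, are challenged with thapsigargin to empty ER calcium stores; after 4 h, coelenterazine is added directly to the medium and luminescence is imaged.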
# [9] = A High-Content qHTS Against Drug Library for the Identification of Small Molecules that Inhibit DYT1 Early Onset Primary Dystonia-Associated Cell Pathology (AID 1645839); conditions: HEK293 Flp-In EGFP-delE TorsinA, punctate imaging, 48 h; series mostly up to 46.1 µM
# Outline: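 In this high-content image screen, delE TorsinA mislocalization in inducible Flp-In 293 cells is scored as %pathology, with cell count serving as the counterscreen. Compound exposure lasts 48 h under tetracycline induction in reduced-serum medium.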
# [10] = Cytotoxicity counterscreen for inhibitors of SARS-CoV-2 cell entry (AID 1645845); conditions: cell viability (SARS-CoV-2 entry assay cells); series mostly up to 57.1 µM; also: nearly all actives have a fitted effect of over 50% in size
# Outline: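 48 h compound treatment (after 1 h preincubation), HEK293-ACE2 cells, 37 C/5% CO2; ATP luminescence endpoint; normalized to cell wells and media blanks.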
# [11] = Primary qHTS to identify inhibitors of SARS-CoV-2 cell entry (AID 1645846); conditions: SARS-CoV-2 pseudovirus cell entry assay, luminescence; activity change, negative = inhibition: at 57.1 µM (top of the series) unless noted; series mostly up to 57.1 µM; also: nearly all actives have a fitted effect of over 45% in size; also: potency is read from the fitted curve at half-maximal effect
# Outline: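 Inhibition of spike-mediated entry was scored in human ACE2-transfected Expi293F cells. Particles were MLV-pseudotyped with Wuhan-Hu-1 S carrying a 19-aa C-terminal deletion; signal was luciferase after two days, scaled between spike PP and fusion-protein-free PP.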
# [12] = Confirmatory qHTS for VERO E6 Cytotoxicity Assay: Counterscreen for SARS-CoV-2 CPE Assay (AID 1508605); conditions: cell viability luminescence; series mostly up to 20 µM; also: nearly all actives have a fitted effect of over 60% in size
# [13] = Confirmatory qHTS to identify inhibitors of SARS-CoV-2 cell entry (AID 1645844); conditions: SARS-CoV-2 pseudotyped particle cell entry, luciferase; series mostly up to 57.2 µM; also: nearly all actives have a fitted effect of over 45% in size; also: potency is read from the fitted curve at half-maximal effect
# Outline: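 Luminescence from a luciferase reporter, read 48 hr after pseudotyped-particle addition, gives entry signal, normalised to spike-bearing PP wells and bald PP lacking fusion protein wells. Cells are Expi293F stably expressing human ACE2, compound-pretreated 1 hr.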
# [14] = VSVG counterscreen qHTS to identify inhibitors of SARS-CoV-2 cell entry (AID 1645847); conditions: VSV-G pseudotyped particle entry, luciferase; series mostly up to 57.2 µM; also: nearly all actives have a fitted effect of over 65% in size; also: potency is read from the fitted curve at half-maximal effect
# Outline: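 Luminescence from a luciferase reporter, normalised to bald particle and VSV-G pseudotyped particle wells, is the read-out. Cells are HEK293 expressing human ACE2, exposed to compound 1 h before a 48 h particle infection at 37 °C.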
# Chain of Cytochrome P450 2C9 (Homo sapiens) (P11712 whole entry, looked up): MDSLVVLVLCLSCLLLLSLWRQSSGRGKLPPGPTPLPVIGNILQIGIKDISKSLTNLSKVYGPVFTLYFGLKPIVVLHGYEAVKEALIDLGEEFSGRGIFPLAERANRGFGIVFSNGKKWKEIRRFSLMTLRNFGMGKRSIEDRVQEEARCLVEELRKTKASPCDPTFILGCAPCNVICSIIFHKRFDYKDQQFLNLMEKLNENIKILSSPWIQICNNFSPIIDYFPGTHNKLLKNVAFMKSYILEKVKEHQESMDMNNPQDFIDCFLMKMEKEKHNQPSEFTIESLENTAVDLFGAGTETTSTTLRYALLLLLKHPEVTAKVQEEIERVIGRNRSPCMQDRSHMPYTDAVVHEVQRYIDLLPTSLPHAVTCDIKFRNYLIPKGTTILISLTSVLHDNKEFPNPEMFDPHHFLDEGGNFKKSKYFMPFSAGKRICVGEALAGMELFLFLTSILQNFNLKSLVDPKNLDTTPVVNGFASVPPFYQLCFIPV
# Chain of Cytochrome P450 2D6 (Homo sapiens) (P10635 whole entry, looked up): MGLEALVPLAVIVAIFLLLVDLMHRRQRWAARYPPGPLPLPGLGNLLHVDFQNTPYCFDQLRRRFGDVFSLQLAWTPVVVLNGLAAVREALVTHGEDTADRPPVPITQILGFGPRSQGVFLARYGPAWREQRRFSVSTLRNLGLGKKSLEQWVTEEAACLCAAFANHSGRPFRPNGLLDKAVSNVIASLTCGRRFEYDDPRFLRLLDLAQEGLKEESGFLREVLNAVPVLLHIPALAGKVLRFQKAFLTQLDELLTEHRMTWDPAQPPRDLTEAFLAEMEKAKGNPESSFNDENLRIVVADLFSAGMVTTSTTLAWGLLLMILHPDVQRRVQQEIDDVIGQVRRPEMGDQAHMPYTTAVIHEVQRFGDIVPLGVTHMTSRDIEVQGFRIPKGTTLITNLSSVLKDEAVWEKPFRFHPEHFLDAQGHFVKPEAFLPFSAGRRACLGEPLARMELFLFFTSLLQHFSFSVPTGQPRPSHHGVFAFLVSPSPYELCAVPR
# Chain of Calcium and integrin-binding protein 1 (Homo sapiens) (Q99828 whole entry, looked up): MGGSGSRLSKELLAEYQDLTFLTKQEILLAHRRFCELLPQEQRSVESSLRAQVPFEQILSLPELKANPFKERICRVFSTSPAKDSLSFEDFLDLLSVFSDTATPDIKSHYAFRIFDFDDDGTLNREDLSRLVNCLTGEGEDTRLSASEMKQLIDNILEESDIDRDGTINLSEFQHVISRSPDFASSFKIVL
smiles,measurement,setting,value
CC(CCc1ccccc1)NC(C)C(O)c1ccc(O)cc1 (centres undefined),Potency,[1],inactive
same,Potency,[2],inactive
same,Potency,[3],inactive
same,Potency,[4],inactive
same,Potency,[5],0.195 µM (active)
same,Potency,[6],inactive
CC(=O)N(O)CCCCCNC(=O)CCC(=O)N(O)CCCCCNC(=O)CCC(=O)N(O)CCCCCN,Potency,[1],inactive
same,Potency,[2],inactive
O[C@@H](c1cc(C(F)(F)F)nc2c(C(F)(F)F)cccc12)[C@H]1CCCCN1,Potency,[1],inactive
CN1CCN(CCCN2c3ccccc3Sc3ccc(C(F)(F)F)cc32)CC1,Potency,[1],28.2 µM (active)
same,Potency,[2],inactive
CC(C)(C)NCC(O)c1cc(Cl)c(N)c(Cl)c1 (centres undefined),Potency,[1],inactive
same,Potency,[2],inactive
same,Potency,[3],inactive
same,Potency,[7],inactive
same,outcome,[8],inactive
same,Potency,[9],inactive
same,Potency,[6],inactive
same,Potency,[10],inactive
same,"activity change, negative = inhibition",[11],0.184%
O=C1CC[C@@]2(O)[C@H]3Cc4ccc(O)c5c4[C@@]2(CCN3CC2CC2)[C@H]1O5,Potency,[1],inactive
same,Potency,[2],inactive
same,Potency,[3],inactive
same,Potency,[7],inactive
same,outcome,[8],inactive
same,Potency,[9],inactive
same,Potency,[6],inactive
same,Potency,[10],inactive
same,"activity change, negative = inhibition",[11],-8.92%
Cc1ncc(CNC(=O)N(CCCl)N=O)c(N)n1,Potency,[1],inactive
same,Potency,[2],inactive
same,Potency,[3],inactive
same,Potency,[4],inactive
same,Potency,[7],inactive
same,outcome,[8],inactive
same,Potency,[9],inactive
same,Potency,[10],inactive
same,Potency,[11],inactive
CC(C)C(=O)Nc1ccc([N+](=O)[O-])c(C(F)(F)F)c1,Potency,[1],22.4 µM (active)
NS(=O)(=O)c1cc2c(cc1C(F)(F)F)NCNS2(=O)=O,Potency,[1],inactive
same,Potency,[2],inactive
CC(C)=CC1C(C(=O)OCc2cccc(Oc3ccccc3)c2)C1(C)C (centres undefined),Potency,[1],inactive
same,Potency,[2],inactive
same,Potency,[3],inactive
same,Potency,[7],inactive
same,outcome,[8],inactive
same,Potency,[9],inactive
same,Potency,[6],3.89 µM (active)
same,Potency,[10],inactive
same,Potency,[11],inactive
Clc1ccc2c(c1)C(N1CCNCC1)=Nc1ccccc1O2,Potency,[1],inactive
same,Potency,[2],inactive
same,Potency,[12],inactive
same,Potency,[10],inactive
same,"activity change, negative = inhibition",[11],-2.85%
CN1CCC[C@@H]1Cc1c[nH]c2ccc(CCS(=O)(=O)c3ccccc3)cc12,Potency,[1],inactive
same,Potency,[2],inactive
CC(C)c1nc(CN(C)C(=O)N[C@H](C(=O)N[C@@H](Cc2ccccc2)C[C@H](O)[C@H](Cc2ccccc2)NC(=O)OCc2cncs2)C(C)C)cs1,Potency,[1],inactive
same,Potency,[2],inactive
same,Potency,[10],inactive
OCCOc1ccccc1,Potency,[1],inactive
same,Potency,[2],inactive
same,Potency,[3],inactive
same,Potency,[7],inactive
same,Potency,[9],inactive
same,Potency,[5],inactive
same,Potency,[6],inactive
same,Potency,[10],inactive
CN1CCN(C(=O)O[C@H]2c3nccnc3C(=O)N2c2ccc(Cl)cn2)CC1,Potency,[1],inactive
same,Potency,[2],inactive
same,Potency,[3],inactive
same,outcome,[8],inactive
same,Potency,[9],inactive
same,Potency,[6],inactive
same,Potency,[10],inactive
same,Potency,[11],inactive
CN(C)[C@@H]1C(=O)C(C(N)=O)=C(O)[C@@]2(O)C(=O)C3=C(O)c4c(O)cccc4[C@@](C)(O)[C@H]3C[C@@H]12,Potency,[1],inactive
same,Potency,[2],inactive
same,Potency,[3],inactive
same,Potency,[9],inactive
same,Potency,[5],15.5 µM (active)
same,Potency,[10],inactive
same,Potency,[11],inactive
N=c1nc(N2CCCCC2)cc(N)n1O,Potency,[1],inactive
same,Potency,[2],inactive
same,Potency,[10],inactive
Oc1ccccc1-c1ccccc1,Potency,[1],inactive
same,Potency,[2],inactive
same,Potency,[3],inactive
same,outcome,[8],inactive
same,Potency,[9],inactive
same,Potency,[5],inactive
same,Potency,[6],inactive
same,Potency,[10],inactive
same,Potency,[11],inactive
O=C(O)COCCN1CCN(C(c2ccccc2)c2ccc(Cl)cc2)CC1 (centres undefined),Potency,[1],inactive
same,Potency,[2],inactive
same,Potency,[10],inactive
CCCc1cc(=O)[nH]c(=S)[nH]1,Potency,[1],inactive
same,Potency,[2],inactive
same,Potency,[13],inactive
same,Potency,[11],inactive
same,"activity change, negative = inhibition",[11],-37.3%
same,Potency,[14],inactive
Nc1nc(F)nc2c1ncn2[C@@H]1O[C@H](CO)[C@@H](O)[C@@H]1O,Potency,[1],inactive
same,Potency,[2],inactive
same,Potency,[10],inactive
Cc1cn([C@H]2C[C@H](N=[N+]=[N-])[C@@H](CO)O2)c(=O)[nH]c1=O,Potency,[1],inactive
same,Potency,[2],inactive
same,Potency,[13],0.541 µM (active)
same,Potency,[10],inactive
same,Potency,[14],0.429 µM (active)
CCN(CC)C(=O)N[C@@H]1C=C2c3cccc4[nH]cc(c34)C[C@@H]2N(C)C1,Potency,[1],inactive
same,Potency,[2],inactive
same,outcome,[8],inactive
same,Potency,[9],inactive
same,Potency,[10],inactive
same,"activity change, negative = inhibition",[11],3.33%
CC[C@]1(O)C[C@@H]2CN(CCc3c([nH]c4ccccc34)[C@@](C(=O)OC)(c3cc4c(cc3OC)N(C)[C@H]3[C@@](O)(C(=O)OC)[C@H](OC(C)=O)[C@]5(CC)C=CCN6CC[C@]43[C@@H]65)C2)C1,Potency,[1],inactive
same,Potency,[2],inactive
same,Potency,[13],0.0764 µM (active)
same,Potency,[10],inactive
same,"activity change, negative = inhibition",[11],-82.9%
same,Potency,[14],0.0341 µM (active)
Oc1ccc(Cl)cc1Cc1ccccc1,Potency,[1],inactive
same,Potency,[2],inactive
same,Potency,[3],inactive
same,outcome,[8],inactive
same,Potency,[5],29.4 µM (active)
same,Potency,[6],9.31 µM (active) and 12.3 µM (active)
same,Potency,[10],inactive
same,"activity change, negative = inhibition",[11],-21.8%
N[C@@H]1C[C@H]1c1ccccc1,Potency,[1],inactive
same,Potency,[2],inactive
same,Potency,[3],inactive
same,outcome,[8],inactive
same,Potency,[9],inactive
same,Potency,[6],21.9 µM (active)
same,Potency,[10],inactive
N[C@@H](Cc1ccc(N(CCCl)CCCl)cc1)C(=O)O,Potency,[1],inactive
same,Potency,[2],inactive
same,Potency,[7],inactive
same,outcome,[8],inactive
same,Potency,[9],inactive
same,Potency,[5],19.5 µM (active)
same,Potency,[13],0.681 µM (active)
same,Potency,[10],inactive
same,Potency,[14],0.152 µM (active)
C=C(CC)C(=O)c1ccc(OCC(=O)O)c(Cl)c1Cl,Potency,[1],inactive
same,Potency,[2],inactive
same,Potency,[13],8.57 µM (active)
same,Potency,[10],inactive
same,Potency,[11],17.8 µM (active)
same,Potency,[14],1.92 µM (active)
